Test results: PubChem BioAssay AID1159580 (chemical genetic matrix, 2015)
“And” between values parts separate entries of the source, which are not always exact repeats. Equal entries are not always repeated. About 2,000 (36%) of roughly 5,500 compounds were called active. Roughly 18% stayed inconclusive and do not appear here. Rule as the data show it: active = normalized growth mostly below about 0.91 (no sharp cut-off); inconclusive = no clear call, values can overlap the other calls; inactive = mostly above about 0.92. The list shows a part of the results.

Assay: chemical genetic growth profiling, strain panel (AID 1159580);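 also: tested at 20 µM; growth read once vehicle control cultures reached saturation at 30 °C; 1 = growth at the plate median or of vehicle wells; lower values mean less growth of the strain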
Settings: S. cerevisiae deletion strains, growth OD

Measured: normalized growth

CCCC(=O)O[C@]1(C(=O)CO)CCC2[C@@H]3CCC4=CC(=O)CC[C@]4(C)C3[C@@H](O)C[C@@]21C (stereo not given in full)
inactive: locus YAL013W, strain DEP1, hits give low values 1.01 | locus YAL021C, strain ccr4, hits give low values 0.997 | locus YAL026C, strain drs2, hits give low values 1.02 | locus YAL030W, strain snc1, hits give low values 1 | locus YBL061C, strain skt5, hits give low values 1 | locus YBR009C, strain hhf1, hits give low values 1 | locus YBR021W, strain FUR4, hits give low values 1.02 | locus YBR023C, strain chs3, hits give low values 1 | locus YBR171W, strain sec66, hits give low values 1.01 | locus YBR229C, strain ROT2, hits give low values 1.02 | locus YBR231C, strain swc5, hits give low values 1 | locus YBR279W, strain paf1, hits give low values 0.996 | locus YCL011C, strain gbp2, hits give low values 1.01 | locus YCL016C, strain dcc1, hits give low values 1.01 | locus YCL029C, strain bik1, hits give low values 0.983 | locus YCL061C, strain MRC1, hits give low values 1 | locus YCL069W, strain vba3, hits give low values 1 | locus YCR088W, strain abp1, hits give low values 1.01 | locus YDL005C, strain med2, hits give low values 1.01 | locus YDL035C, strain GPR1, hits give low values 0.997 | locus YDL040C, strain nat1, hits give low values 1.01 | locus YDL074C, strain BRE1, hits give low values 1.01 | locus YDL101C, strain DUN1, hits give low values 1.01 | locus YDL134C, strain PPH21, hits give low values 1.01 | locus YDL185W, strain tfp1, hits give low values 0.965 | locus YDL192W, strain arf1, hits give low values 0.98 | locus YDR001C, strain nth1, hits give low values 1.01 | locus YDR069C, strain doa4, hits give low values 1.01 | locus YDR101C, strain arx1, hits give low values 1.01 | locus YDR137W, strain rgp1, hits give low values 1.01 | locus YDR150W, strain NUM1, hits give low values 1.01 | locus YDR159W, strain sac3, hits give low values 0.998 | locus YDR162C, strain NBP2, hits give low values 0.991 | locus YDR195W, strain ref2 0.99 | locus YDR297W, strain sur2, hits give low values 1.01 | locus YDR318W, strain mcm21, hits give low values 1 | locus YDR334W, strain swr1, hits give low values 1.02 | locus YDR335W, strain msn5, hits give low values 1 | locus YDR388W, hits give low values 0.976 | locus YDR392W, strain spt3, hits give low values 1.01 | locus YDR502C, strain sam2, hits give low values 0.981 | locus YEL003W, strain gim4, hits give low values 1.01 | locus YEL037C, strain rad23, hits give low values 1 | locus YEL061C, strain CIN8 (second series), hits give low values 1.01 | locus YEL061C, strain CIN8, hits give low values 1 | locus YER015W, strain faa2, hits give low values 1.01 | locus YER016W, strain bim1, hits give low values 1.01 | locus YER110C, hits give low values 0.946 | locus YER111C, strain swi4, hits give low values 1.01 | locus YER155C, strain BEM2 (second series), hits give low values 1.01 | locus YER155C, strain BEM2, hits give low values 1.02 | locus YER167W, strain BCK2, hits give low values 1.01 | locus YFR010W, strain ubp6, hits give low values 1.01 | locus YGL078C, strain dbp3, hits give low values 0.978 | locus YGL086W, strain mad1, hits give low values 0.99 | locus YGL167C, strain pmr1, hits give low values 1.01 | locus YGL173C, strain kem1, hits give low values 1 | locus YGL227W, strain vid30, hits give low values 1.02 | locus YGL240W, strain doc1, hits give low values 1.01 | locus YGL248W, strain PDE1, hits give low values 1.02 | locus YGL253W, strain hxk2, hits give low values 1.01 | locus YGR135W, strain pre9, hits give low values 0.939 | locus YGR229C, strain SMI1, hits give low values 0.987 | locus YGR252W, strain gcn5, hits give low values 0.94 | locus YHR013C, strain ard1, hits give low values 1.01 | locus YHR027C, strain rpn1, hits give low values 1 | locus YHR030C, strain SLT2, hits give low values 1.01 and 1.04 | locus YHR079C, strain IRE1 (second series), hits give low values 0.997 | locus YHR079C, strain IRE1, hits give low values 1.05 | locus YHR094C, strain hxt1, hits give low values 0.984 | locus YHR129C, strain ARP1, hits give low values 1.01 | locus YHR142W, strain chs7, hits give low values 1.02 | locus YHR200W, strain rpn10, hits give low values 0.994 | locus YIL066C, strain RNR3, hits give low values 1.02 | locus YIL073C, strain SPO22, hits give low values 0.867 | locus YIL125W, strain kgd1, hits give low values 0.994 | locus YIR030C, strain dcg1, hits give low values 0.994 | locus YJL092W, strain hpr5, hits give low values 1.01 | locus YJL095W, strain BCK1 (second series), hits give low values 1 | locus YJL095W, strain BCK1, hits give low values 1.01 and 1.05 | locus YJL115W, strain asf1, hits give low values 1.02 | locus YJL129C, strain trk1, hits give low values 1.01 | locus YJL134W, strain LCB3, hits give low values 1.01 | locus YJL154C, strain vps35, hits give low values 1.01 | locus YJL164C, strain tpk1, hits give low values 1.01 | locus YJL166W, strain qcr8, hits give low values 1.01 | locus YJL168C, strain set2, hits give low values 0.976 | locus YJL187C, strain SWE1 (second series), hits give low values 1.01 | locus YJL187C, strain SWE1, hits give low values 1 | locus YJR043C, strain POL32, hits give low values 0.992
